Experimental data published in PubChem BioAssay AID1159580 (chemical genetic matrix, 2015).
“And” between values parts separate entries of the source, which are not always exact repeats. Equal values may be shown once. The whole screen tested about 5,500 compounds, of which about 2,000 (36%) were called active. Roughly 18% stayed inconclusive and do not appear here. Rule as the data show it: active = normalized growth mostly below about 0.91 (no sharp cut-off); inconclusive = no clear call, values can overlap the other calls; inactive = mostly above about 0.92. The list shows a part of the results.

Experiment: chemical genetic growth profiling, strain panel (AID 1159580);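 also: tested at 20 µM; growth read once vehicle control cultures reached saturation at 30 °C; 1 = growth at the plate median or of vehicle wells; lower values mean less growth of the strain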
Conditions: growth OD

Measured: normalized growth

CC(=O)Nc1ccc(S(=O)(=O)Nc2ccc([N+](=O)[O-])cc2)cc1
inactive: S. cerevisiae deletion strains, locus YAL013W, strain DEP1, stronger effect = lower value 1.01 | S. cerevisiae deletion strains, locus YBR021W, strain FUR4, stronger effect = lower value 0.97 | S. cerevisiae deletion strains, locus YBR229C, strain ROT2, stronger effect = lower value 1.01 | S. cerevisiae deletion strains, locus YCL029C, strain bik1, stronger effect = lower value 1.01 | S. cerevisiae deletion strains, locus YDL035C, strain GPR1, stronger effect = lower value 1.01 | S. cerevisiae deletion strains, locus YDL074C, strain BRE1, stronger effect = lower value 0.986 | S. cerevisiae deletion strains, locus YDL101C, strain DUN1, stronger effect = lower value 1 | S. cerevisiae deletion strains, locus YDL134C, strain PPH21, stronger effect = lower value 1 | S. cerevisiae deletion strains, locus YDL185W, strain tfp1, stronger effect = lower value 0.999 | S. cerevisiae deletion strains, locus YDL192W, strain arf1, stronger effect = lower value 1.01 | S. cerevisiae deletion strains, locus YDR101C, strain arx1, stronger effect = lower value 0.99 | S. cerevisiae deletion strains, locus YDR150W, strain NUM1, stronger effect = lower value 1.02 | S. cerevisiae deletion strains, locus YDR162C, strain NBP2, stronger effect = lower value 1.01 | S. cerevisiae deletion strains, locus YDR318W, strain mcm21, stronger effect = lower value 0.991 | S. cerevisiae deletion strains, locus YDR388W, stronger effect = lower value 0.999 | S. cerevisiae deletion strains, locus YDR502C, strain sam2, stronger effect = lower value 1 | S. cerevisiae deletion strains, locus YEL061C, strain CIN8, stronger effect = lower value 1.01 | S. cerevisiae deletion strains, locus YER110C, stronger effect = lower value 0.997 | S. cerevisiae deletion strains, locus YER155C, strain BEM2, stronger effect = lower value 1 | S. cerevisiae deletion strains, locus YER167W, strain BCK2, stronger effect = lower value 1.01 | S. cerevisiae deletion strains, locus YGL078C, strain dbp3, stronger effect = lower value 1 | S. cerevisiae deletion strains, locus YGL086W, strain mad1, stronger effect = lower value 1 | S. cerevisiae deletion strains, locus YGL248W, strain PDE1, stronger effect = lower value 1 | S. cerevisiae deletion strains, locus YGR078C, strain PAC10, stronger effect = lower value 0.995 | S. cerevisiae deletion strains, locus YGR135W, strain pre9, stronger effect = lower value 0.996 | S. cerevisiae deletion strains, locus YGR229C, strain SMI1, stronger effect = lower value 1.01 | S. cerevisiae deletion strains, locus YGR252W, strain gcn5, stronger effect = lower value 0.955 | S. cerevisiae deletion strains, locus YHR030C, strain SLT2, stronger effect = lower value 1.01 and 1 | S. cerevisiae deletion strains, locus YHR079C, strain IRE1 (second series), stronger effect = lower value 0.997 | S. cerevisiae deletion strains, locus YHR079C, strain IRE1, stronger effect = lower value 0.984 | S. cerevisiae deletion strains, locus YHR094C, strain hxt1, stronger effect = lower value 1 | S. cerevisiae deletion strains, locus YHR129C, strain ARP1, stronger effect = lower value 1 | S. cerevisiae deletion strains, locus YHR200W, strain rpn10, stronger effect = lower value 0.992 | S. cerevisiae deletion strains, locus YIL066C, strain RNR3, stronger effect = lower value 1.02 | S. cerevisiae deletion strains, locus YIL073C, strain SPO22, stronger effect = lower value 1.05 | S. cerevisiae deletion strains, locus YIL125W, strain kgd1, stronger effect = lower value 0.996 | S. cerevisiae deletion strains, locus YIR030C, strain dcg1, stronger effect = lower value 1.01 | S. cerevisiae deletion strains, locus YJL095W, strain BCK1, stronger effect = lower value 0.994 and 0.998 | S. cerevisiae deletion strains, locus YJL134W, strain LCB3, stronger effect = lower value 1.01 | S. cerevisiae deletion strains, locus YJL168C, strain set2, stronger effect = lower value 0.989 | S. cerevisiae deletion strains, locus YJL187C, strain SWE1 (second series), stronger effect = lower value 1.01 | S. cerevisiae deletion strains, locus YJR043C, strain POL32, stronger effect = lower value 0.995 | S. cerevisiae deletion strains, locus YJR066W, strain TOR1, stronger effect = lower value 0.93 | S. cerevisiae deletion strains, locus YJR075W, strain HOC1, stronger effect = lower value 1.01 | S. cerevisiae deletion strains, locus YKL009W, strain mrt4, stronger effect = lower value 1.09 | S. cerevisiae deletion strains, locus YKL068W, stronger effect = lower value 1 | S. cerevisiae deletion strains, locus YKL085W, strain MDH1 (second series), stronger effect = lower value 1.01 | S. cerevisiae deletion strains, locus YKL085W, strain MDH1, stronger effect = lower value 1.01 | S. cerevisiae deletion strains, locus YKL190W, strain CNB1, stronger effect = lower value 1.01 | S. cerevisiae deletion strains, locus YKR001C, strain vps1, stronger effect = lower value 1.01 | S. cerevisiae deletion strains, locus YLR039C, strain RIC1, stronger effect = lower value 1.04 | S. cerevisiae deletion strains, locus YLR058C, strain SHM2, stronger effect = lower value 1.01 | S. cerevisiae deletion strains, locus YLR102C, strain apc9, stronger effect = lower value 0.994 | S. cerevisiae deletion strains, locus YLR113W, strain HOG1, stronger effect = lower value 0.969 | S. cerevisiae deletion strains, locus YLR262C, strain YPT6, stronger effect = lower value 1.04 | S. cerevisiae deletion strains, locus YLR268W, strain sec22, stronger effect = lower value 0.993 | S. cerevisiae deletion strains, locus YLR330W, strain CHS5, stronger effect = lower value 1.01 | S. cerevisiae deletion strains, locus YLR342W, strain FKS1 (second series), stronger effect = lower value 0.995 | S. cerevisiae deletion strains, locus YLR371W, strain rom2, stronger effect = lower value 0.994 | S. cerevisiae deletion strains, locus YLR418C, strain cdc73, stronger effect = lower value 0.949 | S. cerevisiae deletion strains, locus YML016C, strain PPZ1, stronger effect = lower value 1.01 | S. cerevisiae deletion strains, locus YML032C, strain rad52, stronger effect = lower value 0.987 | S. cerevisiae deletion strains, locus YML124C, strain tub3, stronger effect = lower value 1 | S. cerevisiae deletion strains, locus YMR078C, strain ctf18, stronger effect = lower value 0.993 | S. cerevisiae deletion strains, locus YMR223W, strain ubp8, stronger effect = lower value 1 | S. cerevisiae deletion strains, locus YMR263W, strain SAP30, stronger effect = lower value 1.01 | S. cerevisiae deletion strains, locus YMR307W, strain GAS1, stronger effect = lower value 0.989 | S. cerevisiae deletion strains, locus YNL067W, strain RPL9B, stronger effect = lower value 1.01 | S. cerevisiae deletion strains, locus YNL128W, strain TEP1, stronger effect = lower value 1.01 | S. cerevisiae deletion strains, locus YNL153C, strain GIM3, stronger effect = lower value 0.995 | S. cerevisiae deletion strains, locus YNL183C, strain NPR1, stronger effect = lower value 0.941 | S. cerevisiae deletion strains, locus YNL233W, strain BNI4, stronger effect = lower value 1 | S. cerevisiae deletion strains, locus YNL250W, strain rad50, stronger effect = lower value 0.996 | S. cerevisiae deletion strains, locus YNL271C, strain bni1, stronger effect = lower value 1 | S. cerevisiae deletion strains, locus YNL298W, strain CLA4, stronger effect = lower value 1 | S. cerevisiae deletion strains, locus YNL307C, strain MCK1, stronger effect = lower value 1 | S. cerevisiae deletion strains, locus YNL322C, strain KRE1, stronger effect = lower value 1 | S. cerevisiae deletion strains, locus YNR052C, strain pop2, stronger effect = lower value 1 | S. cerevisiae deletion strains, locus YOL006C, strain TOP1, stronger effect = lower value 0.975 | S. cerevisiae deletion strains, locus YOL012C, strain htz1 1.05 | S. cerevisiae deletion strains, locus YOL147C, strain pex11, stronger effect = lower value 0.996 | S. cerevisiae deletion strains, locus YOR061W, strain CKA2, stronger effect = lower value 1.01 | S. cerevisiae deletion strains, locus YOR069W, strain VPS5, stronger effect = lower value 1 | S. cerevisiae deletion strains, locus YOR136W, strain idh2, stronger effect = lower value 0.998 | S. cerevisiae deletion strains, locus YOR144C, strain elg1, stronger effect = lower value 0.997 | S. cerevisiae deletion strains, locus YOR184W, strain ser1, stronger effect = lower value 1 | S. cerevisiae deletion strains, locus YOR231W, strain MKK1, stronger effect = lower value 0.989 | S. cerevisiae deletion strains, locus YOR316C, strain cot1, stronger effect = lower value 1 | S. cerevisiae deletion strains, locus YPL055C, strain LGE1, stronger effect = lower value 1.03 | S. cerevisiae deletion strains, locus YPL241C, strain CIN2, stronger effect = lower value 1.01 | S. cerevisiae deletion strains, locus YPL256C, strain CLN2, stronger effect = lower value 0.989 | S. cerevisiae deletion strains, locus YPR119W, strain clb2, stronger effect = lower value 0.998 | S. cerevisiae deletion strains, locus YPR141C, strain kar3, stronger effect = lower value 1 | S. cerevisiae deletion strains, locus YPR163C, strain tif3, stronger effect = lower value 1.01 | S. cerevisiae deletion strains, locus YPR167C, strain met16, stronger effect = lower value 0.992 | S. cerevisiae deletion strains, strain wtn01, stronger effect = lower value 0.988 | S. cerevisiae strains, strain wild type, stronger effect = lower value 1.01
